Screening results (PubChem BioAssay)
Rows were chosen to be rich in hits. Some 19% of all compounds tested hit in one or more screens of this group.
IL1B secr inh: qHTS for Inhibitors of Inflammasome Signaling: IL-1-beta AlphaLISA Primary Screen. actives 4.7% (n = 360,000). activity change, % at 57.5 µM. THP-1 LPS/ATP IL-1B secretion, AlphaLISA, 16 h; stronger effect = lower value. AID 743279, 2014; in the data active means activity change below about -50%; inconclusive means mostly about -30% to -49%
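THP-1 cells pretreated 1 hr with compounds (up to 57.5 uM final), then stimulated with LPS (250 ng/mL final) plus ATP (1.25 mM final); secreted IL-1B measured by AlphaLISA after 16 hr, decreased signal indicating inhibition.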
HT1080 IDH1KD tx: qHTS for induction of synthetic lethality in tumor cells producing 2HG: qHTS for the HT-1080-IDH1KD cell line; HT-1080 IDH1 knockdown viability, ATP luminescence, 48 h; Potency, µM (titrated, usually from 46.1 µM), inactives show top-dose activity, negative = toxicity, usual class: cytotoxic; actives 2% (n = 360,000);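 further: potency means the concentration at half of the fitted maximal effect; 0% = DMSO wells and -100% = cell-free medium wells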
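In this qHTS, HT-1080 cells depleted of IDH1 are exposed for 48 h at 37 °C to compound titrations. Toxicity is scored from CellTiter-Glo luminescence, with DMSO as full viability and medium alone as none.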
uPA surface inh: qHTS for Inhibitors of Cell Surface uPA Generation | cell surface uPA generation assay, qHTS | Potency, µM (highest dose often 38.3 µM), for inactives: at the highest dose activity change, negative = inhibition, most hits filed as inhibitors | actives 0.31% (n = 330,000); active means well fitted inhibition curve with a large enough effect; inconclusive means small, poorly fitted or top-dose-only effect; inactive means no such curve, though single readings can be large or run the other way; tested in mouse RAW 264.7 cells; further: potency means the concentration at half of the fitted maximal effect; nearly all actives have a fitted effect of over 55% in size
TDP1 cell noCPT: qHTS for Inhibitors of human tyrosyl-DNA phosphodiesterase 1 (TDP1): qHTS in cells in absence of CPT; DT40 Tdp1-/- hTDP1 cells, no CPT, ATP luminescence, 48 h; actives 15% (n = 420,000); Potency, µM (titrated, usually from 46.2 µM), without a hit: at the top dose activity change, negative = growth inhibition, most hits filed as inhibitors; further: potency means the concentration at half of the fitted maximal effect; nearly all actives have a fitted effect of over 55% in size
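Stably hTDP1-transfected Tdp1-null chicken DT40 cells were treated with library compounds minus camptothecin and grown for at least 48 hr at 37 °C, after which cellular ATP was quantified by luminescence.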
DT40 TDP1 CPT: qHTS for Inhibitors of human tyrosyl-DNA phosphodiesterase 1 (TDP1): qHTS in cells in presence of CPT; actives 12% (n = 420,000); chicken DT40 Tdp1-/-;hTDP1 cells + 20 nM CPT, ATP luminescence, 48 h; Potency, µM (highest dose often 46.2 µM), without a hit: at the top dose activity change, negative = growth inhibition, hits mostly inhibitors; further: potency means the concentration at half of the fitted maximal effect; nearly all actives have a fitted effect of over 55% in size
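Chicken DT40 Tdp1-/- cells stably complemented with human TDP1 were seeded at 400 cells/well in medium containing 20 nM camptothecin, exposed to pin-transferred compounds, and grown at 37 °C for at least 48 hr. Viability was read as ATP luminescence.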
HT1080NT lethal: qHTS for induction of synthetic lethality in tumor cells producing 2HG: qHTS for the HT-1080-NT fibrosarcoma cell line; HT-1080-NT fibrosarcoma viability, CellTiter-Glo ATP luminescence, 48 h; Potency, µM (doses to about 46.1 µM), for the others: top-dose activity, negative = less viability, hits mostly cytotoxic; actives 1.6% (n = 360,000); AID 686970, 2013;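 further: NT is the 2HG producing partner of a matched IDH1 knockdown line; potency means the concentration at half of the fitted maximal effect; 0% = DMSO-treated cells and -100% = media-only wells without cells; nearly all actives have a fitted effect of over 55% in size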
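Read-out is CellTiter-Glo luminescence after 10 minutes at room temperature, following 48 hours' compound treatment of HT-1080-NT cells (750 cells/well, RPMI, 5% FBS, 37 degrees C).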
* = called active by the depositor; i = inactive; ? = inconclusive; . = not tested or not shown; [ ] = remark or other dose. Unless noted, the call rests on the fitted dose curve; in most records, active means well fitted curve in the direction sought with a large enough effect; inconclusive means small, poorly fitted or top-dose-only effect, or another doubt; inactive means no such curve, though single readings can be large; an effect the other way counts as inactive or inconclusive. Unless noted, on the % scale 0 is the no-effect control and ±100 the full control effect.

SMILES	IL1B secr inh	HT1080 IDH1KD tx	uPA surface inh	TDP1 cell noCPT	DT40 TDP1 CPT	HT1080NT lethal
Cc1ccc2c(c1)c1c(n2CC(O)CN2CCC(C)CC2)CCCC1 (centres undefined)	-65*	-3%	7%	26µM*	?	-12%
CCN(CC)C(=O)C1CCN(S(=O)(=O)c2ccc3oc4ccccc4c3c2)CC1	?	-4%	-11%	16µM*	21µM*	-7%
CCc1cccc(NC(=O)CNS(=O)(=O)c2ccc3nc(C)sc3c2)c1	.	.	.	-29%	-6%	.
Cc1[nH]c2ccccc2c1C(Nc1nccs1)c1ccncc1 (centres undefined)	23	9%	-1%	2%	-10%	11%
Cc1nc(N2CCOCC2)c2c(C)c(C(=O)Nc3ccccc3Cl)sc2n1	-4	-2%	2%	?	-13%	-16%
Cc1ccc(NC(=O)Nc2cccc([N+](=O)[O-])c2)cc1F	-95*	12µM*	-21%	16µM*	?	15µM*
O=S(=O)(NCC1CCCO1)c1ccc(-c2ccc(Cl)cc2)cc1 (centres undefined)	6	-1%	1%	13µM*	12µM*	-19%
O=C1NC[C@@H](CCCCN2CCN(CCC3CCCCC3)C(=O)C2=O)N(CCC2CCCCC2)C1=O	-4	19%	.	-13%	-16%	27%
CCC(=O)Nc1nc2ccccc2n1CCN(CC)CC	1	-1%	.	-4%	29µM*	9%
CCC(C)c1ccc(Nc2ncccc2C#N)cc1 (centres undefined)	0	-13%	1%	0%	6%	-5%
COc1ccc(C2CC(=O)Oc3c(C(CCN4CCN(c5ccccc5)CC4)c4ccc(N(C)C)cc4)c(OC)cc(OC)c32)cc1 (centres undefined)	-5	4%	3%	?	-34%	4%
CCCCN1CCc2c1nc1ccc(Br)cc1c2N	-96*	?	10%	23µM*	?	?
CCCN(CC(=O)Nc1ccccc1C)C(=O)c1ccc(N2CCOCC2)c([N+](=O)[O-])c1	-14	4%	-1%	-3%	3%	-5%
O=C(CSc1ccc(F)cc1)N1CCOCC1	10	6%	6%	-29%	3%	-2%
O=c1cc(-c2ccc(O)cc2)oc2c(O)c(O)c(O)c(O)c12	-3	-3%	4%	?	23µM*	2%
O=C(c1ccc(-c2ccccc2Cl)o1)N1CCCCCCC1	?	?	-10%	23µM*	?	?
C#CCOCCOCCOCCNc1nc(N2CCN(C(=O)[C@H]([C@@H](C)CC)n3cc([C@@H](N)CC(C)C)nn3)CC2)nc(N2CCN(C(=O)[C@H](Cc3ccc(O)cc3)n3cc([C@@H](N)CC(C)C)nn3)CC2)n1	-8	5%	-7%	-4%	-17%	7%
CC1(C)OC(c2ccccc2)=C/C(=C/C=Nc2ccccc2)O1	-5	-4%	-3%	?	23µM*	1%
COc1ccc(OC)c(S(=O)(=O)Nc2cccc3ccc(O)cc23)c1	-11	-13%	0%	?	-4%	-21%
O=C(NCCCN1CCCC1=O)C1CCN(S(=O)(=O)c2cc(C(F)(F)F)ccc2Cl)CC1	-7	0%	-10%	?	15µM*	6%[9.24 µM]
CCN(Cc1cc2ccccc2[nH]c1=O)S(=O)(=O)c1ccccc1	-12	11%	3%	-24%	-10%	14%
COc1cc2sc3ccc(C#CC4(O)CCCCC4)cc3c(=O)c2cc1OC	0	?	?	16µM*	?	-23%
Cc1ccc(C)c(C(=O)CSc2nnc(C)s2)c1	-20	15%	6%	?	7%	5%
COCCCNS(=O)(=O)c1ccc2[nH]c3c(c2c1)CCCCC3	31	0%	2%	?	-50%	-20%
CCOC(=S)SCC(=O)Nc1nccs1	-99*	?	-7%	21µM*	21µM*	-15%
SMILES	IL1B secr inh	HT1080 IDH1KD tx	uPA surface inh	TDP1 cell noCPT	DT40 TDP1 CPT	HT1080NT lethal
COC(=O)c1ccc2nc(-c3cccc(Cl)c3)c(Cc3ccsc3)n2c1	2	?	.	16µM*	?	-22%
CCCCOc1c(Br)cc(/C=C2\N=C(C)OC2=O)cc1OCC	-10	-6%	-5%	?	13µM*	-2%
Oc1ccc(Cl)cc1CN1CCOc2c(O)cc(-c3nc4ccccc4s3)cc2C1	.	.	.	?	-14%[9.04 µM]	.
CCOC(=O)c1c(C)[nH]c(C)c1S(=O)(=O)N(C)CC(=O)Nc1ccc(C)c(N(C)C)c1	.	.	.	-17%	-22%	.
O=C(Nc1ccc2nc(N3CCOCC3)sc2c1)c1cc2ccccc2o1	45	-6%	.	?	23µM*	-7%
C[C@H]1CN=C(N(C)C)N1CC1CCCCC1	22	9%	-3%	?	-6%	12%
O=C(c1ccc(-c2nnc(Nc3cccc(Cl)c3)c3ccccc23)cc1)N1C[C@H]2C[C@H](C1)c1cccc(=O)n1C2	?	?	0%	16µM*	?	?
Cc1cnc(CNc2ncncc2-c2ccccc2C)cn1	.	.	.	?	-1%	.
CCN(C(=O)c1cc(S(=O)(=O)N2CCCC2)ccc1C)C1CCS(=O)(=O)C1 (centres undefined)	11	7%	7%	14%	7%	-4%[9.24 µM]
CCCCN(Cc1ccccc1)S(=O)(=O)c1ccc2c(c1)CC(C)N2C(=O)CC (centres undefined)	.	.	.	?	23µM*	.
CN(C(=O)c1cccc(COc2ccc(Cl)cc2Cl)c1)c1ccccc1	-16	-17%	0%	?	21µM*	-17%
Cc1c(Cl)cccc1N=Cc1ccc([N+](=O)[O-])s1	-102*	10µM*	.	?	?	13µM*
